Calls of active or inactive are those of the source.

One assay can be described thus: E. coli acrAB mutant growth effects, primary screen, E. coli filamentation inducers, strain DRC39, OD650, 24 h (AID 1178).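 Note: growth measured as culture turbidity by optical density at 650 nm; test concentration not given here.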 Particulars: higher = more signal, called active from +8 up or from −8 down.
`COc1ccc(CCNC(=O)[C@@]2(c3ccc([N+](=O)[O-])cc3)CC(=O)N(C3CCCCC3)[C@@H]2c2ccc(CO)cc2I)cc1`: the z-score is 0.359 (inactive).
On the same count and under the same terms, in the case of `C=CC[C@]12N=C(c3ccc(OCCCO)cc3)O[C@H]1c1ccccc1N(CCC)C2=O` it was 0.181 (inactive).
In the case of `[N-]=[N+]=Nc1ccccc1C[C@@]1(C(=O)NCc2ccccc2)N=C(c2ccc(OCCCO)cc2)O[C@@H]1c1ccccc1`, the z-score was 0.712 (inactive).
Still for that read-out and setting: next, `O=C1O[C@@H](c2ccccc2)[C@@H](c2ccccc2)N2[C@@H](c3ccccc3OCCO)[C@]3(C(=O)Nc4ccc(C#CC5(O)CCCCCC5)cc43)[C@@H](C(=O)N3CCCCCCC3)[C@H]12`: -0.36 (inactive); `C=CC[C@H](O)c1ccc(O)c2ccccc12`: 0.682 (inactive); `C=C1C(=O)C=C2CN(C(=O)c3ccccc3)[C@@](Cc3ccc(F)cc3)(C(=O)OC)[C@@H]12`: 0.322 (inactive).
The same measure, in the same setting: in the case of `COc1ccc(C(=O)Nc2cccc(CN3C(=O)[C@]4(O[C@H](CC(=O)N(CCO)Cc5ccccc5)[C@@H]([Si](C)(C)c5ccc(OC)cc5)[C@@H]4C)c4ccccc43)c2)cc1` it was 1.46 (inactive); in that of `COC(=O)C1=CC(CCCO)=CC(c2ccc(CN3CCCC3)cc2)N(C)C=C1C(=O)OC` (stereo not drawn), 0.98 (inactive).
As to `[N-]=[N+]=NCc1ccccc1C[C@@]1(C(=O)NCCN2CCOCC2)N=C(c2ccc(OCCCO)cc2)O[C@@H]1c1ccccc1`, the z-score is 0.594 (inactive).
The same measure, in the same setting: in the case of `COC(=O)C(CC#Cc1ccc2c(c1)[C@]1(C(=O)N2)[C@H](C(=O)N2CCCCCCC2)[C@H]2C(=O)O[C@H](c3ccccc3)[C@H](c3ccccc3)N2[C@@H]1c1ccc(OCCO)cc1)C(=O)OC` it was 0.0679 (inactive); in that of `CN(C)C(=O)[C@]1(CCS(=O)(=O)c2ccccc2)N=C(c2ccc(OCCCO)cc2)O[C@@H]1c1ccccc1CN=[N+]=[N-]`, 0.293 (inactive); in that of `CC1CC/C=C\[C@H]2OC34C=CCN(CCN5CCOCC5)C(=O)[C@H]3N(C(CO)C(C)C)C(=O)[C@@H]4C2C(=O)O1` (stereo partly drawn), 0.332 (inactive).
On the same count and under the same terms, next, `COc1ccc([Si](C)(C)[C@H]2[C@H](CC(=O)N(CCO)Cc3ccccc3)O[C@@]3(C(=O)N(c4ccccc4)c4ccccc43)[C@@H]2C)cc1`: 0.997 (inactive).
On the same count and under the same terms, next, `C=CCNC(=O)[C@H]1[C@@H]2C(=O)O[C@@H](c3ccccc3)[C@@H](c3ccccc3)N2[C@@H](c2ccc(O)cc2)[C@]12C(=O)Nc1ccc(C#CCC(C(=O)OC)C(=O)OC)cc12`: -0.254 (inactive).
For `CC[C@@H]1C=C(C(=O)O)[C@H](c2cccc(Cl)c2)N1S(=O)(=O)c1ccc(C)cc1`, the z-score was -0.647 (inactive).
On the same count and under the same terms, in the case of `C=CCOC(=O)[C@H]1[C@@H]2C(=O)O[C@@H](c3ccccc3)[C@@H](c3ccccc3)N2[C@@H](c2ccc(OCCOC(=O)[C@H]3C[C@H]4C(=O)NCC(=O)N4[C@H]3c3ccc(O)cc3)cc2)[C@]12C(=O)Nc1ccccc12` it was 0.504 (inactive); in that of `OCCCc1cc[n+](Cc2cc3c(cc2Br)OCO3)cc1`, 0.311 (inactive); in that of `COc1ccc([Si](C)(C)[C@@H]2[C@@H](CC(=O)N(CCO)Cc3ccccc3)O[C@]3(C(=O)N(Cc4cccc(I)c4)c4ccccc43)[C@H]2C)cc1`, -0.335 (inactive).

A short description of a further assay: E. coli acrAB mutant growth effects, primary screen, E. coli filamentation inducers, strain DRC39, OD650, 48 h (AID 1179).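 Note: screen aims at cell division blockers that make cells filament.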 Conditions: E. coli DRC39 delta-acrAB growth, higher = more signal, called active from +8 up or from −8 down.
Regarding `COc1ccc(C(=O)Nc2ccc(CN3C(=O)[C@]4(O[C@H](CC(=O)N(CCO)Cc5ccccc5)[C@@H]([Si](C)(C)c5ccc(OC)cc5)[C@@H]4C)c4ccccc43)cc2)cc1`, the z-score is -0.575 (inactive).
Turning to `Cc1ccc(S[C@]2(C(=O)NC(C)C)CC(=O)N(Cc3ccccc3)[C@@H]2c2ccc(CO)cc2I)cc1`, the z-score was 0.494 (inactive).
Take `C=C(CCCC)C(=O)CC[C@@H](OC(C)=O)c1ccc(OCCO)cc1`: the z-score is 0.189 (inactive).
On the same count and under the same terms, in the case of `COC(=O)[C@@]1(Cc2ccc(F)cc2)[C@H]2c3cc(C(=O)N4CCCC4)n(CCc4c[nH]c5cc(F)ccc45)c3C[C@H]2CN1C(=O)c1ccccc1` it was -0.55 (inactive); in that of `C=CCN1C(=O)[C@]2(O[C@H](CCO)[C@@H]([Si](C)(C)c3ccc(OC)cc3)[C@@H]2C)c2cc(N3C(=O)c4ccccc4Oc4ccccc43)ccc21`, -0.757 (inactive).
Same read-out and setting: next, `COC(=O)C(CC#Cc1ccc2c(c1)[C@]1(C(=O)N2)[C@H](c2ccc(OCCO)cc2)N2[C@H](c3ccccc3)[C@H](c3ccccc3)OC(=O)[C@H]2[C@@H]1C(N)=O)C(=O)OC`: 0.287 (inactive); `CC(C)N1C(=O)[C@@]2(Cc3ccccc31)c1ccccc1C(=O)N(Cc1ccccc1C(F)(F)F)[C@H]2c1ccc(CO)cc1`: -0.818 (inactive).
The same measure, in the same setting: next, `C=C(C(=O)CC[C@@H](OC(=O)c1ccccc1-c1ccccc1C(=O)O)c1ccc(OCCO)cc1)C(C)C`: -0.135 (inactive); `COc1ccc(CCNC(=O)[C@@]2(C)c3ccccc3C(=O)N(Cc3ccc(OC(F)(F)F)cc3)[C@H]2c2ccc(CO)cc2)cc1`: -0.657 (inactive); `[N-]=[N+]=NCc1ccccc1[C@H]1OC(c2ccc(OCCCO)cc2)=N[C@@]1(Cc1ccccc1N=[N+]=[N-])C(=O)O`: -0.779 (inactive).
For `CC(C)c1ccc(NN2C(C(O)C3CCCCC3)C=CC3C(=O)N(c4ccccc4)C(=O)C32)cc1` (stereo not drawn), the z-score is 0.51 (inactive).
On to `CC(CO)N1C(=O)[C@@H]2[C@H]3C(=O)OCC=C[C@H]3OC23C=CCN(c2ccc4ccccc4c2)C(=O)[C@@H]13` (stereo partly drawn), for which the z-score is -0.534 (inactive).
Same read-out and setting: in the case of `O=C1O[C@H](c2ccccc2)[C@H](c2ccccc2)N2[C@H]1[C@@H](C(=O)O)[C@]1(C(=O)Nc3ccccc31)[C@H]2c1ccc(OCCO)cc1` it was -0.858 (inactive); in that of `C=CCNC(=O)[C@@H]1[C@H]2C(=O)O[C@H](c3ccccc3)[C@H](c3ccccc3)N2[C@H](c2ccc(OCCO)cc2)[C@@]12C(=O)N(C(=O)OCCOC)c1ccccc12`, 0.282 (inactive); in that of `C[C@]1(C(=O)NC2CC2)c2ccccc2C(=O)N(Cc2cc(F)cc(C(F)(F)F)c2)[C@H]1c1ccc(CO)cc1`, 0.401 (inactive).
Same read-out and setting: in the case of `C=CCNC(=O)[C@@H]1[C@H]2C(=O)O[C@H](c3ccccc3)[C@H](c3ccccc3)N2[C@H](c2ccc(O)cc2)[C@@]12C(=O)Nc1ccc(C#CC3=CCCCC3)cc12` it was 0.254 (inactive); in that of `Cc1cccc([C@H]2C[C@H]3C(Br)=C[C@@]2(CO)C(=O)[C@]32CO2)c1`, 0.294 (inactive).
As to `COc1ccc(CCNC(=O)[C@@]2(c3ccc([N+](=O)[O-])cc3)CC(=O)N(C3CCCCC3)[C@@H]2c2ccc(CO)cc2I)cc1`, the z-score was -0.0406 (inactive).
Still for that read-out and setting: in the case of `C=CC[C@]12N=C(c3ccc(OCCCO)cc3)O[C@H]1c1ccccc1N(CCC)C2=O` it was -0.464 (inactive).
On the same count and under the same terms, next, `[N-]=[N+]=Nc1ccccc1C[C@@]1(C(=O)NCc2ccccc2)N=C(c2ccc(OCCCO)cc2)O[C@@H]1c1ccccc1`: -0.489 (inactive).
On the same count and under the same terms, next, `O=C1O[C@@H](c2ccccc2)[C@@H](c2ccccc2)N2[C@@H](c3ccccc3OCCO)[C@]3(C(=O)Nc4ccc(C#CC5(O)CCCCCC5)cc43)[C@@H](C(=O)N3CCCCCCC3)[C@H]12`: -1.17 (inactive); `C=CC[C@H](O)c1ccc(O)c2ccccc12`: 0.419 (inactive).
Regarding `C=C1C(=O)C=C2CN(C(=O)c3ccccc3)[C@@](Cc3ccc(F)cc3)(C(=O)OC)[C@@H]12`, the z-score is -1.8 (inactive).
The same measure, in the same setting: next, `COc1ccc(C(=O)Nc2cccc(CN3C(=O)[C@]4(O[C@H](CC(=O)N(CCO)Cc5ccccc5)[C@@H]([Si](C)(C)c5ccc(OC)cc5)[C@@H]4C)c4ccccc43)c2)cc1`: 0.852 (inactive); `COC(=O)C1=CC(CCCO)=CC(c2ccc(CN3CCCC3)cc2)N(C)C=C1C(=O)OC` (stereo not drawn): 1.32 (inactive); `[N-]=[N+]=NCc1ccccc1C[C@@]1(C(=O)NCCN2CCOCC2)N=C(c2ccc(OCCCO)cc2)O[C@@H]1c1ccccc1`: -0.959 (inactive).
Still for that read-out and setting: next, `COC(=O)C(CC#Cc1ccc2c(c1)[C@]1(C(=O)N2)[C@H](C(=O)N2CCCCCCC2)[C@H]2C(=O)O[C@H](c3ccccc3)[C@H](c3ccccc3)N2[C@@H]1c1ccc(OCCO)cc1)C(=O)OC`: -0.878 (inactive); `CN(C)C(=O)[C@]1(CCS(=O)(=O)c2ccccc2)N=C(c2ccc(OCCCO)cc2)O[C@@H]1c1ccccc1CN=[N+]=[N-]`: -0.373 (inactive).
Same read-out and setting: next, `CC1CC/C=C\[C@H]2OC34C=CCN(CCN5CCOCC5)C(=O)[C@H]3N(C(CO)C(C)C)C(=O)[C@@H]4C2C(=O)O1` (stereo partly drawn): 0.365 (inactive); `COc1ccc([Si](C)(C)[C@H]2[C@H](CC(=O)N(CCO)Cc3ccccc3)O[C@@]3(C(=O)N(c4ccccc4)c4ccccc43)[C@@H]2C)cc1`: -0.0322 (inactive); `C=CCNC(=O)[C@H]1[C@@H]2C(=O)O[C@@H](c3ccccc3)[C@@H](c3ccccc3)N2[C@@H](c2ccc(O)cc2)[C@]12C(=O)Nc1ccc(C#CCC(C(=O)OC)C(=O)OC)cc12`: -0.0535 (inactive).
For the compound `CC[C@@H]1C=C(C(=O)O)[C@H](c2cccc(Cl)c2)N1S(=O)(=O)c1ccc(C)cc1`, the z-score is -0.55 (inactive).
Same read-out and setting: in the case of `C=CCOC(=O)[C@H]1[C@@H]2C(=O)O[C@@H](c3ccccc3)[C@@H](c3ccccc3)N2[C@@H](c2ccc(OCCOC(=O)[C@H]3C[C@H]4C(=O)NCC(=O)N4[C@H]3c3ccc(O)cc3)cc2)[C@]12C(=O)Nc1ccccc12` it was -0.0754 (inactive); in that of `OCCCc1cc[n+](Cc2cc3c(cc2Br)OCO3)cc1`, -0.0111 (inactive); in that of `COc1ccc([Si](C)(C)[C@@H]2[C@@H](CC(=O)N(CCO)Cc3ccccc3)O[C@]3(C(=O)N(Cc4cccc(I)c4)c4ccccc43)[C@H]2C)cc1`, -0.795 (inactive).

Source of the values: PubChem BioAssay.
